Consider 40 molecules from PubChem BioAssay (NCI).

The panel holds about 79,000 compounds, 15% with a hit somewhere; the sample as a whole holds those more often. Values without a mark were called inactive. Active and inactive are the calls of the source. Cut-off read from the data, not from the text of the source: active = growth inhibition above about 70%; inactive = the rest.

One assay in a line: NCI Yeast Anticancer Drug Screen. Data for the cln2 rad14 strain (AID 165).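 Note: 0% = growth equal to vehicle treated cultures.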 The conditions noted are these: S. cerevisiae cln2 rad14 strain, at 5.0 µM (retest, dose inferred, filed as 0.5), hits give high values. The procedure, abridged: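 Growth inhibition, relative to vehicle-treated controls, is the read-out. The test organism is a yeast strain with defined genetic alterations, cln2 rad14.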
For the molecule `CCCC(C)(COC(N)=O)COC(=O)NC1CC1` (stereo not given), the growth inhibition is -2%.
Regarding `O=C(O)C(CSC(c1ccccc1)c1ccccc1)NC(=O)C(c1ccccc1)c1ccccc1` (stereo not given), the growth inhibition is 15%.
For `CC1=CC2CC(C)=C(CC[C@]3(C)CC[C@H]([C@@H](C)C(=O)O)OO3)C(C)(C)C2CC1` (stereo not given in full), the growth inhibition is 41%.
On to `O=[N+]([O-])/C=C/c1c(Cl)cccc1Cl`, for which the growth inhibition was 99% (active).
On the same count and under the same terms, for `O=[n+]1c2ccccc2n([O-])c2ccccc21.[Cl][Cu][Cl]` the value was 7%; for `CC(=O)C(CN1CCOCC1)C(c1ccccc1)c1c(O)c2ccccc2oc1=O` (stereo not given), 5%.
Still for that read-out and setting: for `CC(C)c1oc(=O)cc2c1C(O)C1OC(=O)C3(C)C(O)C4OC4C2(C)C13` (stereo not given) the value was 19%; for `C#CCN1C(=O)N(CC#C)C(=O)C(CC#C)(C(CC=C)c2ccccc2)C1=O` (stereo not given), 16%.
In the case of `COC(=O)C1c2c(C)cc3n2C(C=CC3)C1C(=O)OC` (stereo not given), the growth inhibition is 67%.
On the same count and under the same terms, next, `[Cl][Hg][c]1ccc(Cl)s1`: 99% (active).
The same measure, in the same setting: for `N#CC(Cl)(Cl)CCl` the value was -5%; for `O=C1CCC(=O)N1SC(Cl)(Cl)Cl`, -11%.
`CCCC(=O)O.CCCC(=O)O.CCCC(=O)O.CCCC(=O)O.[Rh].[Rh]`: the growth inhibition was 42%.
`CC(CCC/C=C/CCCN(C)C(=N)N)CC(C)C1OC(=O)C(C)C(O)/C=C/C(C)C(O)C(C)C(O)C(C)C(O)CCCC(O)CC2(O)OC(CC(OC(=O)CC(=O)O)CC(O)CC(O)C(C)C(O)/C=C/C=C/C1C)CC(O)C2O` (stereo not given): the growth inhibition is 21%.
Same read-out and setting: for `OC(CN(CCCl)CCCl)C(O)C(O)C(O)CN(CCCl)CCCl` (stereo not given) the value was -6%; for `O=[N+]([O-])c1ccc(CS(=O)(=O)C(Cl)Cl)o1`, -6%; for `CC(C)c1cc([N+](=O)[O-])cc([N+](=O)[O-])c1O`, 8%.
Still for that read-out and setting: for `O=P(c1cccc(C(F)(F)F)c1)(c1cccc(C(F)(F)F)c1)c1cccc(C(F)(F)F)c1.O=P(c1cccc(C(F)(F)F)c1)(c1cccc(C(F)(F)F)c1)c1cccc(C(F)(F)F)c1.[Cl][Sn]([Cl])([Cl])[Cl]` the value was -10%; for `COc1cc(N(CC(C)Br)CC(C)Br)ccc1N=Nc1ccccc1C(=O)O` (stereo not given), 52%; for `C(=P(c1ccccc1)(c1ccccc1)c1ccccc1)[P+](c1ccccc1)(c1ccccc1)c1ccccc1.[Cl][Fe]([Cl])([Cl])[Br]`, 98% (active).
Take `COc1ccc2c(c1)CCC(N1CCCC(=O)C1)C2` (stereo not given): the growth inhibition was 11%.
For `C1CCNCC1.O=C([CH-]C(=O)C(F)(F)F)c1ccc2c(c1)C(=O)c1ccccc1-2.O=C([CH-]C(=O)C(F)(F)F)c1ccc2c(c1)C(=O)c1ccccc1-2.O=C([CH-]C(=O)C(F)(F)F)c1ccc2c(c1)C(=O)c1ccccc1-2.O=C([CH-]C(=O)C(F)(F)F)c1ccc2c(c1)C(=O)c1ccccc1-2.[Eu+3]`, the growth inhibition was 54%.
For `O=C1C(=O)C(Br)(Br)C(Br)=C1Br`, the growth inhibition is -1%.
Still for that read-out and setting: for `CN(C)C(=S)Nc1nnc(NC23CC4CC(CC(C4)C2)C3)s1` the value was -22%.
Turning to `C[CH2][Hg]`, the growth inhibition is 99% (active).
As to `c1cc2n[pH]nc2cn1` (stereo not given), the growth inhibition was 5%.
`CCC[CH2][Sn]1([CH2]CCC)[O]CC(Cc2ccccc2)[O]1` (stereo not given): the growth inhibition was 32%.
As for `Clc1ccccc1C#[C][Hg][C]#Cc1ccccc1Cl`, the growth inhibition is 1%.
On to `CC12CCC3C(CC=C4CC(SC(=N)N)CCC43C)C1CCC2=O` (stereo not given), for which the growth inhibition was 9%.
`COc1ccccc1/C=C/[N+](=O)[O-]`: the growth inhibition is 62%.
Consider `ClC(CN1CCCCC1)C(Cl)c1ccccc1` (stereo not given), for which the growth inhibition is 7%.
With `CCC[CH2][Sn]1([CH2]CCC)[O]CC(CN2CCCCC2)[O]1` (stereo not given), the growth inhibition was 22%.
As to `COC1OC(CO)C(O)C(O)[CH]1[Hg][Cl]` (stereo not given), the growth inhibition is 99% (active).
Same read-out and setting: for `ClC1=C(Cl)C2(Cl)C(Cl)CC1(Cl)C2(Cl)Cl` (stereo not given) the value was 0%.
For `[Hg][c]1ccccc1`, the growth inhibition was 99% (active).
Turning to `O=[N+]([O-])c1cccc(SC(Cl)(Cl)Cl)c1`, the growth inhibition was -11%.
As for `CC1=C(O)C(=O)C=C2C1=CC=C1[C@@]2(C)CC[C@@]2(C)[C@@H]3C[C@](C)(C(=O)O)CC[C@]3(C)CC[C@]12C`, the growth inhibition was 92% (active).
`CCC[CH2][Sn]1([CH2]CCC)[O]C2C(O)OC(CO)C(O)C2[O]1` (stereo not given): the growth inhibition was 64%.
Turning to `O=[As]c1ccccc1O` (stereo not given), the growth inhibition was -9%.
Still for that read-out and setting: for `CC[PH+](CC)CC.[Cl][Au]` the value was 92% (active).

The assay is the same for the next values; noted with them: S. cerevisiae cln2 rad14 strain, at 50.0 µM (retest, dose inferred, filed as 5.0), hits give high values.
Turning to `CCCC(C)(COC(N)=O)COC(=O)NC1CC1` (stereo not given), the growth inhibition was -6%.
`O=C(O)C(CSC(c1ccccc1)c1ccccc1)NC(=O)C(c1ccccc1)c1ccccc1` (stereo not given): the growth inhibition is 84% (active).
For the molecule `CC1=CC2CC(C)=C(CC[C@]3(C)CC[C@H]([C@@H](C)C(=O)O)OO3)C(C)(C)C2CC1` (stereo not given in full), the growth inhibition is 98% (active).
Turning to `O=[N+]([O-])/C=C/c1c(Cl)cccc1Cl`, the growth inhibition is 99% (active).
As to `O=[n+]1c2ccccc2n([O-])c2ccccc21.[Cl][Cu][Cl]`, the growth inhibition is 97% (active).
In the case of `CC(=O)C(CN1CCOCC1)C(c1ccccc1)c1c(O)c2ccccc2oc1=O` (stereo not given), the growth inhibition is 79% (active).
With `CC(C)c1oc(=O)cc2c1C(O)C1OC(=O)C3(C)C(O)C4OC4C2(C)C13` (stereo not given), the growth inhibition was 71% (active).
Still for that read-out and setting: for `C#CCN1C(=O)N(CC#C)C(=O)C(CC#C)(C(CC=C)c2ccccc2)C1=O` (stereo not given) the value was 95% (active); for `COC(=O)C1c2c(C)cc3n2C(C=CC3)C1C(=O)OC` (stereo not given), 78% (active).
Same read-out and setting: next, `[Cl][Hg][c]1ccc(Cl)s1`: 99% (active).
As for `N#CC(Cl)(Cl)CCl`, the growth inhibition is 33%.
In the case of `O=C1CCC(=O)N1SC(Cl)(Cl)Cl`, the growth inhibition is -13%.
In the case of `CCCC(=O)O.CCCC(=O)O.CCCC(=O)O.CCCC(=O)O.[Rh].[Rh]`, the growth inhibition is 69%.
As to `CC(CCC/C=C/CCCN(C)C(=N)N)CC(C)C1OC(=O)C(C)C(O)/C=C/C(C)C(O)C(C)C(O)C(C)C(O)CCCC(O)CC2(O)OC(CC(OC(=O)CC(=O)O)CC(O)CC(O)C(C)C(O)/C=C/C=C/C1C)CC(O)C2O` (stereo not given), the growth inhibition was 99% (active).
Take `OC(CN(CCCl)CCCl)C(O)C(O)C(O)CN(CCCl)CCCl` (stereo not given): the growth inhibition is 50%.
With `O=[N+]([O-])c1ccc(CS(=O)(=O)C(Cl)Cl)o1`, the growth inhibition was 68%.
On to `CC(C)c1cc([N+](=O)[O-])cc([N+](=O)[O-])c1O`, for which the growth inhibition is 82% (active).
With `O=P(c1cccc(C(F)(F)F)c1)(c1cccc(C(F)(F)F)c1)c1cccc(C(F)(F)F)c1.O=P(c1cccc(C(F)(F)F)c1)(c1cccc(C(F)(F)F)c1)c1cccc(C(F)(F)F)c1.[Cl][Sn]([Cl])([Cl])[Cl]`, the growth inhibition was 73% (active).
On the same count and under the same terms, next, `COc1cc(N(CC(C)Br)CC(C)Br)ccc1N=Nc1ccccc1C(=O)O` (stereo not given): 98% (active); `C(=P(c1ccccc1)(c1ccccc1)c1ccccc1)[P+](c1ccccc1)(c1ccccc1)c1ccccc1.[Cl][Fe]([Cl])([Cl])[Br]`: 99% (active); `COc1ccc2c(c1)CCC(N1CCCC(=O)C1)C2` (stereo not given): 38%.
Take `C1CCNCC1.O=C([CH-]C(=O)C(F)(F)F)c1ccc2c(c1)C(=O)c1ccccc1-2.O=C([CH-]C(=O)C(F)(F)F)c1ccc2c(c1)C(=O)c1ccccc1-2.O=C([CH-]C(=O)C(F)(F)F)c1ccc2c(c1)C(=O)c1ccccc1-2.O=C([CH-]C(=O)C(F)(F)F)c1ccc2c(c1)C(=O)c1ccccc1-2.[Eu+3]`: the growth inhibition is 77% (active).
Regarding `O=C1C(=O)C(Br)(Br)C(Br)=C1Br`, the growth inhibition is -2%.
For `CN(C)C(=S)Nc1nnc(NC23CC4CC(CC(C4)C2)C3)s1`, the growth inhibition is 94% (active).
Take `C[CH2][Hg]`: the growth inhibition is 100% (active).
`c1cc2n[pH]nc2cn1` (stereo not given): the growth inhibition was -8%.
Consider `CCC[CH2][Sn]1([CH2]CCC)[O]CC(Cc2ccccc2)[O]1` (stereo not given), for which the growth inhibition is 95% (active).
On to `Clc1ccccc1C#[C][Hg][C]#Cc1ccccc1Cl`, for which the growth inhibition was 29%.
As for `CC12CCC3C(CC=C4CC(SC(=N)N)CCC43C)C1CCC2=O` (stereo not given), the growth inhibition was 19%.
`COc1ccccc1/C=C/[N+](=O)[O-]`: the growth inhibition is 99% (active).
For the molecule `ClC(CN1CCCCC1)C(Cl)c1ccccc1` (stereo not given), the growth inhibition was 37%.
Take `CCC[CH2][Sn]1([CH2]CCC)[O]CC(CN2CCCCC2)[O]1` (stereo not given): the growth inhibition is 91% (active).
In the case of `COC1OC(CO)C(O)C(O)[CH]1[Hg][Cl]` (stereo not given), the growth inhibition was 99% (active).
For `ClC1=C(Cl)C2(Cl)C(Cl)CC1(Cl)C2(Cl)Cl` (stereo not given), the growth inhibition is -9%.
Take `[Hg][c]1ccccc1`: the growth inhibition is 27%.
Regarding `O=[N+]([O-])c1cccc(SC(Cl)(Cl)Cl)c1`, the growth inhibition is 96% (active).
Regarding `CC1=C(O)C(=O)C=C2C1=CC=C1[C@@]2(C)CC[C@@]2(C)[C@@H]3C[C@](C)(C(=O)O)CC[C@]3(C)CC[C@]12C`, the growth inhibition was 98% (active).
For the molecule `CCC[CH2][Sn]1([CH2]CCC)[O]C2C(O)OC(CO)C(O)C2[O]1` (stereo not given), the growth inhibition is 99% (active).
On to `O=[As]c1ccccc1O` (stereo not given), for which the growth inhibition is 98% (active).
As to `CC[PH+](CC)CC.[Cl][Au]`, the growth inhibition was 99% (active).
